Source: PubChem BioAssay (National Center for Advancing Translational Sciences (NCATS))
The list is not random: actives were taken first. Their share in the collection is about 2.4%.
Hsp90 Hop PPI = changes Hsp90-Hop TPR2A binding signal, up or down | AlphaScreen TPR2A-His6 binding biotin-Hsp90 C-terminal peptide | Potency, µM (highest dose often 57 µM) | 71,000 tested, 0.44% active; active means well fitted curve in either direction with a large enough effect; inconclusive means small, poorly fitted or top-dose-only effect, or another doubt
ALOX15 inhib = 15-hLO (ALOX15) enzyme inhibition; AID 887; P16050; purified 15hLO-1, xylenol orange hydroperoxide absorbance; Potency, µM (top dose mostly 57.1 µM), usual class: inhibitors; 74,000 tested, 1.4% active; further: nearly all actives have a fitted effect of over 55% in size
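Quantitative HTS in 25 mM Hepes pH 7.5 containing 0.01% Triton X-100: human 15hLO-1 at 40 nM, arachidonic acid at 50 uM, 6 min turnover. Product quantified via ferrous oxidation/xylenol orange, 573:405 nm absorbance ratio.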
Casp1 inh = allosteric or competitive inhibitors of human caspase-1. P29466. Caspase-1 enzyme, Ac-WEHD-AFC fluorogenic rate. Potency, µM (top dose mostly 57.5 µM), usual class: inhibitors. 75,000 tested, 0.03% active. AID 900
Tau fil binding = binders of human tau filaments; 71,000 tested, 2% active; Potency, µM (top dose mostly 57.1 µM); AID 596; recombinant tau filaments, thioflavin S fluorescence, 15 h; filaments grown with octadecylsulfate alongside compound; P10636;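 further: actives lower thioflavin S fluorescence by blocking filaments or displacing dye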
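Recombinant tau protein (human, 1 uM final) plus 30 uM ODS in HEPES pH 7.4 with NaCl, DTT and thioflavine S. Compound present from the start; fluorescence at 510 nm after 15 h, 37 C.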
Casp7 inh = blocks human caspase-7 allosterically or competitively; 75,000 tested, 0.02% active; P55210; recombinant caspase-7, Ac-DEVD-AFC fluorescence rate; Potency, µM (highest dose often 57.5 µM), hits mostly inhibitors; active means well fitted inhibition curve with a large enough effect in the main read-out, with a control signal flat, not every such curve was filed as active; inconclusive means small, poorly fitted or top-dose-only effect, or a change in a side signal
15-hLO-2 inh = blocks human 15-lipoxygenase 2 activity; 110,000 tested, 0.56% active; Potency, µM (highest dose often 57.1 µM), hits mostly inhibitors; purified 15hLO-2, xylenol orange hydroperoxide absorbance; AID 881; O15296; further: nearly all actives have a fitted effect of over 60% in size
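Purified human 15hLO-2 (50 nM) preincubated 15 min with compound, then 45 uM arachidonic acid for 90 min at RT in 25 mM Hepes pH 7.5, 0.01% Triton X-100. Hydroperoxide detected by Fe-xylenol orange; 573/405 nm absorbance ratio.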
Hsp90-TPR2A inh = confirmation and counter-screen of Hsp90 TPR2A co-chaperone interaction disrupters; shares compounds with Hsp90 Hop PPI; 45 tested, 100% active; AlphaScreen TPR2A-His6 / biotin-Hsp90 peptide binding; activity, negative = inhibition, % at 40 µM or 46 µM, hits read low;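 active means compound lowering the Hsp90 and TPR2A binding signal, whether or not the linker counterscreen also flagged it as an artifact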
Large screens that a line does not name were inactive (follow-up assays come after a bar, where shown); ! = not confirmed by another sample. Unless noted, the call rests on the fitted dose curve; in most records, active means well fitted curve in the direction sought with a large enough effect; inconclusive means small, poorly fitted or top-dose-only effect, or another doubt; inactive means no such curve, though single readings can be large; an effect the other way counts as inactive or inconclusive.

O=C(OCC#CCSc1nnc(-c2ccccc2)o1)c1ccco1	ALOX15 inhib 25.1µM
CCCn1ncc(C(=O)O)c1C	none
Cc1ccc(NC(=[OH+])c2cc3ccccc3cc2O)c(C)c1.Cc1ccc(NC(=[OH+])c2cc3ccccc3cc2O)c(C)c1.[Ni]	ALOX15 inhib 3.98µM
COc1ccccc1N1CCN(Cc2c(F)cccc2F)CC1	none
O=C(c1ccc2nc(-c3ccco3)c(-c3ccco3)nc2c1)N1CCC2(CC1)OCCO2	ALOX15 inhib 3.98µM, Casp1 inh inconclusive, Casp7 inh inconclusive
CCN(CC)Cc1cc(Nc2ccnc3cc(Cl)ccc23)ccc1O	Tau fil binding 3.16µM
CCCCCCCCC(=O)NCc1ccc(O)c(OC)c1	ALOX15 inhib 25.1µM!
c1ccc2c(c1)-c1cccc3cccc-2c13	Hsp90 Hop PPI 31.6µM
Oc1ccc(Cl)cc1Cc1cc(Cl)ccc1O	ALOX15 inhib 12.6µM, Casp1 inh inconclusive
NCCc1c[nH]c2ccc(OC(=O)C(=O)O)cc12	none
CC(C)c1cccc(O)c(=O)c1	ALOX15 inhib inconclusive, 15-hLO-2 inh 12.6µM (no result: Hsp90 Hop PPI, Tau fil binding)
CCCc1nc2ccccc2c(=O)n1-c1ccccc1OC	none (no result: Hsp90 Hop PPI, ALOX15 inhib, Casp1 inh, Tau fil binding, Casp7 inh)
Cc1nc2cc(C(=O)N3CCC4(CC3)OCCO4)ccc2n1-c1cccc(F)c1	none
CC1=C(O)C(=O)C=C2C1=CC=C1[C@]2(C)CC[C@@]2(C)C3C[C@](C)(C(=O)O)CC[C@@]3(C)CC[C@@]12C (stereo not given in full)	ALOX15 inhib 3.98µM, 15-hLO-2 inh 3.98µM (no result: Hsp90 Hop PPI, Tau fil binding)
CCOC(=O)[C@@]1(C#N)[C@@H]2C=CC(C(N)=O)=CN2[C@@H](C(N)=O)[C@@H]1c1cccc(Cl)c1	none (no result: Hsp90 Hop PPI, ALOX15 inhib, Casp1 inh, Tau fil binding, Casp7 inh)
CC1CC[C@@]2(NC1)O[C@@H]1C[C@H]3C4CC=C5C[C@@H](O)CC[C@]5(C)C4CC[C@]3(C)[C@H]1[C@@H]2C (stereo not given in full)	none (no result: Hsp90 Hop PPI, Tau fil binding)
COC(=O)[C@]1(C)CC[C@@]2(C)CC[C@@]3(C)C4=CCc5c(cc(O)c(O)c5C)[C@]4(C)CC[C@@]3(C)C2C1 (stereo not given in full)	none (no result: Hsp90 Hop PPI, Tau fil binding)
Nc1cccc2c(N)cccc12	Tau fil binding 31.6µM, 15-hLO-2 inh inconclusive
CCCCc1ccc2[nH]cc(CCN)c2c1	Tau fil binding 15.8µM
Brc1ccc(Oc2ccc(Br)cc2Br)c(Br)c1	Hsp90 Hop PPI 31.6µM
CN1CC=C(c2c[nH]c3ccccc23)CC1	ALOX15 inhib 0.631µM (no result: 15-hLO-2 inh)
CC(N)C(O)c1ccc(O)c(O)c1 (stereo not given)	none (no result: Hsp90 Hop PPI, Tau fil binding)
S=C=Nc1cccc2ccccc12	ALOX15 inhib inconclusive
O=C(O)CN1CCN(CC(=O)O)CC(=O)[O][Hg][O]C(=O)C1	ALOX15 inhib 0.159µM, 15-hLO-2 inh 0.316µM
CCn1nc(-c2cccs2)nc2c(=O)n(C)c(=O)nc1-2	Hsp90 Hop PPI 1.58µM, Casp1 inh 0.794µM, Casp7 inh inconclusive | Hsp90-TPR2A inh active
COc1ccc(C(=O)c2c(C)n(CCN3CCOCC3)c3cc(I)ccc23)cc1	Tau fil binding inconclusive
Cn1nc(Cc2ccccc2)nc2c(=O)n(C)c(=O)nc1-2	none (no result: Hsp90 Hop PPI, ALOX15 inhib, Casp1 inh, Tau fil binding, Casp7 inh, 15-hLO-2 inh) | Hsp90-TPR2A inh active
Clc1cccc2ccccc12	none
Oc1ccc(Cl)cc1Cc1ccccc1	ALOX15 inhib inconclusive, 15-hLO-2 inh inconclusive
O=[N+]([O-])c1ccc2c3c(cccc13)CC2	ALOX15 inhib inconclusive, Tau fil binding 25.1µM
COc1ccc2[nH]cc(C3=CCNCC3)c2c1	none
